Assay results from the supplement of paper PMC8387472.

Tests used:
Test in all cases: fraction of edited reads among all mapped reads; higher = more Cas9 editing
Conditions in all cases: mESC; 2uM; 72 h treatment, harvest day 5
[1] = compound: CC(=O)O/N=C1\C(=O)N(Cc2cc(Cl)ccc2Cl)c2ccc(Cl)cc21
[2] = compound: CC(C)(C#N)c1ccc(N2C(=O)OCc3cnc4ccc(-c5cnc6ccccc6c5)cc4c32)cc1
[3] = compound: CCCCOc1c(C(=O)c2c(F)cc(C)cc2F)c[nH]c2nncc1-2
[4] = compound: CCN1CCN(CC(=O)Nc2ccc(-c3cccc4c(=O)cc(N5CCOCC5)oc34)c3sc4ccccc4c23)CC1
[5] = compound: CCc1c2c(nc3ccc(OC(=O)N4CCC(N5CCCCC5)CC4)cc13)-c1cc3c(c(=O)n1C2)COC(=O)[C@]3(O)CC [Irinotecan HCl Trihydrate]
[6] = compound: CCn1c(=O)c(-c2ccc(Cl)cc2Cl)cc2cnc(Nc3ccc(N4CCNCC4)c(F)c3)nc21
[7] = compound: CNc1ccc([N+](=O)[O-])c(Nc2ccc3[nH]ncc3c2)n1
Rifapentine = compound: CO[C@H]1/C=C/O[C@@]2(C)Oc3c(C)c(O)c4c(O)c(c(/C=N/N5CCN(C6CCCC6)CC5)c(O)c4c3C2=O)NC(=O)/C(C)=C\C=C\[C@H](C)[C@H](O)[C@@H](C)[C@@H](O)[C@@H](C)[C@H](OC(C)=O)[C@@H]1C [Rifapentine]
[8] = compound: COc1ccccc1-c1cc(Nc2cccc(CS(N)(=O)=O)c2)ncn1
[9] = compound: C[C@@H]1CN(CC(=O)Nc2ccc3c(c2)Cc2cccc(-c4cc(=O)cc(N5CCOCC5)o4)c2S3)C[C@H](C)O1

Target	fraction of edited reads among all mapped reads [1]	fraction of edited reads among all mapped reads [2]	fraction of edited reads among all mapped reads [3]	fraction of edited reads among all mapped reads [4]	fraction of edited reads among all mapped reads [5]	fraction of edited reads among all mapped reads [6]	fraction of edited reads among all mapped reads [7]	fraction of edited reads among all mapped reads (Rifapentine)	fraction of edited reads among all mapped reads [8]	fraction of edited reads among all mapped reads [9]
26.0 (DMSO control at this site: 1-bp insertion 0.518, MH deletion 0.262, edited 0.026) AGGGCGCGCCCCACGCACTCTGCGGCAAGTCCCTCTGCGGCAAGTCCTCGGCCCGGAAGAC	0.0291	0.0255	0.0319	0.0118	0.0344	0.0242	0.0263	0.0398	0.0351	0.0296
2.0 (DMSO control at this site: 1-bp insertion 0.364, MH deletion 0.356, edited 0.125) GGTGCCCCCGAGACCTACGCGAACCGAAATCGATGTCCGGTGCGCAAGCAGGGCTGGCGTC	0.141	0.129	0.143	0.0564	0.191	0.14	0.176	0.228	0.172	0.121
0.0 (DMSO control at this site: 1-bp insertion 0.463, MH deletion 0.339, edited 0.14) AGGATTACCGAGACCTACGCGAACCGAAATCGCTGTCCGGTGCGCAAGCAGGGCTGGCGTC	0.147	0.154	0.172	0.0626	0.218	0.155	0.203	0.274	0.213	0.15
19.0 (DMSO control at this site: 1-bp insertion 0.121, MH deletion 0.101, edited 0.057) TCTGCAGGGGTCGGAACCCGGGGGCTAGGGCTATCCCGGGGGCTAGGGCTATTAGCGAACC	0.0656	0.0719	0.0679	0.0342	0.0806	0.0564	0.0687	0.0905	0.087	0.0476
47.0 (DMSO control at this site: 1-bp insertion 0.095, MH deletion 0.585, edited 0.118) GAGTGGTCCCGAGCCAGGAACTGTGTGTGTTGCAGGGGGGCAGTAACTCCCCAACTCCCTC	0.124	0.13	0.135	0.0496	0.156	0.121	0.151	0.198	0.151	0.0862
16.0 (DMSO control at this site: 1-bp insertion 0.172, MH deletion 0.29, edited 0.05) CGGACTGCACACATGGGTAGGATCGTGCACGCGAGGTAGGATCGTGCACGCGAAGTTATTC	0.0491	0.0603	0.0612	0.0319	0.079	0.0596	0.0609	0.0951	0.076	0.0437
33.0 (DMSO control at this site: 1-bp insertion 0.008, MH deletion 0.771, edited 0.112) CATTAAGAGCAGCTGCCGGCCCCCAAGTGGACAGAGCTGGCCCTGCTGATTCAACAGTGCA	0.133	0.111	0.123	0.0458	0.162	0.115	0.126	0.211	0.163	0.0718
27.0 CCAGAATTAGAACATATCATCTGGACCCTTTTCCATCTGGACCCTTTTCCAGCACACCCTG	0.0506	0.055	0.0501	–	0.0605	–	0.0612	0.0829	0.0745	–
28.0 (DMSO control at this site: 1-bp insertion 0.035, MH deletion 0.77, edited 0.142) TGGTTCTTCCTTTGTAGAGAGTGTTCATCTGGGAATCTGGGACTTGGATGAGACAATCATT	0.171	0.174	0.171	0.0787	0.217	0.16	0.181	0.291	0.196	0.0747
30.0 (DMSO control at this site: 1-bp insertion 0.074, MH deletion 0.67, edited 0.142) GAGCTGGCATGAGTATTTGTGCCACATGGCTCCCACATGGCTCCACATGCAAGTTTGAAAC	0.142	0.149	0.158	0.066	0.204	0.156	0.187	0.224	0.177	0.134
21.0 CGATTGAGAGTCAAACGGGCCAGAAAACTCCGGGAACGGGCCAGAAAACTCCGGGGCATGG	0.124	0.106	0.132	0.0441	0.152	–	0.141	0.199	0.144	0.046
5.0 (DMSO control at this site: 1-bp insertion 0.214, MH deletion 0.567, edited 0.105) CGCTGACCCGAGACCTACGCGAACCGAAATCGGCGACCGGTGCGCAAGCAGGGCTGGCGTC	0.13	0.128	0.133	0.0591	0.169	0.13	0.145	0.226	0.163	0.085
31.0 (DMSO control at this site: 1-bp insertion 0.315, MH deletion 0.329, edited 0.026) ACCTCCACAGGCTGGGTGGCCCGGAGGCTGGGCGGCCCGGAGGCTGGGCTGGGCGAGTATC	0.0285	0.0243	0.0286	0.0119	0.0428	0.0286	0.0363	0.0504	0.0355	–
46.0 TTAAGAGCAATGTTCACGCAACTTGAAATTATATCTGTGGTCTTCAAATTGTCTTTTGTCA	–	0.109	0.106	–	–	–	0.099	0.157	–	–
40.0 (DMSO control at this site: 1-bp insertion 0.072, MH deletion 0.192, edited 0.189) GCGAATCAACTGTTCAACAACAGCAGCAGCCACCTGGAGGACTACAGTGGCCTGTCCGTGT	0.203	0.198	0.224	0.0829	0.259	0.184	0.242	0.327	0.271	0.219
17.0 (DMSO control at this site: 1-bp insertion 0.112, MH deletion 0.348, edited 0.058) CCATAGCGCGATAAATATGACGGCTCATCCTGTATGACGGCTCATCCTGTATCAACTGTCC	0.0666	0.0797	0.0794	0.0411	0.0882	0.0594	0.0812	0.115	0.0964	0.0394
23.0 AGAACAAAGCGCTCATATAACGATATGGGGGGTTATGGGGGGTTGAATTGCTTCAGCACGA	–	–	–	–	–	–	0.981	–	–	–
34.0 (DMSO control at this site: 1-bp insertion 0.184, MH deletion 0.385, edited 0.103) ATTATAGGACCCTGAGGGAGCAGAGATGTGGGAATGGGGGCCGAGCCAATTGTGATGTAAG	0.119	0.107	0.0942	0.0488	0.159	0.0937	0.114	0.157	0.129	0.0719
8.0 GCATGCGTGTTTTGGGACAATGTAGTATACATTTGGGAGGCTCTCAGCTTTTCCCAATAAA	0.0233	0.0207	0.0186	–	–	–	–	–	–	–
22.0 (DMSO control at this site: 1-bp insertion 0.573, MH deletion 0.229, edited 0.045) CTGATGGTTGAAGGATTTAGCCGGGGTCCTAGACGCCGGGGTCCTAGACGAAAGGGCCACG	0.0447	0.0542	0.0455	0.0167	0.0664	0.0371	0.0513	0.0926	0.0709	0.0389
